In PubChem BioAssay one finds composite z-score and z-score data, which are given here for 5 compounds.

Activity calls are given as the source filed them. Unless noted, how the calls were made is not given here.

Test [1] is described as follows: anti-His antibody binders, primary screen, artefact control for SMM control protein annotation, biochemical, small-molecule microarray, 635 nm fluorescence (AID 1128).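 Further: score merges feature fluorescence with signal-to-noise for each printed compound spot.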 Particulars: anti-His Alexa647 antibody binding, higher = more signal.
The test system of test [2] is Human papillomavirus type 1a E7 protein (residues 1-88). As to the kind of experiment: HPV1a E7 small-molecule binders, primary screen, biochemical, small-molecule microarray, residues 1-88, 635 nm (AID 1129). Particulars: small-molecule microarray binding, fluorescence 635 nm; higher = more signal.
In test [3] the target is Focal adhesion kinase 1 (Homo sapiens) (UniProt Q05397). Put plainly: small-molecule microarray binders of FAK, primary screen, biochemical, 635/667 nm fluorescence, BSA, DTT (AID 1130).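 Further: composite of spot emission at 667 nm and signal to noise over triplicate slides.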 Particulars: PTK2 binding, 635 nm fluorescence, higher = more signal.
Test [4] has as its system Fibrinogen (Alexa647-labelled). As to the kind of experiment: fibrinogen binders on compound microarrays, profiling panel, artefact control for SMM control-protein annotation, biochemical, small-molecule microarray, 635/667 nm fluorescence (AID 1131).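 Further: z-score merges 667 nm fluorescence with per-spot signal-to-noise over triplicate slides.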 The following applies: fibrinogen-A647 binding fluorescence, higher = more signal.
Test [5] concerns the target Follistatin (Homo sapiens) (UniProt P19883). As to the kind of experiment: follistatin binders on small-molecule microarrays, primary screen, biochemical, small-molecule microarray, 635/667 nm fluorescence (AID 1132). Particulars: FST binding, 635 nm fluorescence, higher = more signal.
Test [6] deals with Fibroblast growth factor 2 (Homo sapiens) (UniProt P09038). Put plainly: FGF2 binders on small-molecule microarrays, primary screen, biochemical, small-molecule microarray, 635/667 nm fluorescence (AID 1133). Particulars: small-molecule microarray binding, FGF2, fluorescence 635/667; higher = more signal.
Test [7] in a line: mitochondrial membrane potential change in A549 cells, profiling panel, cell-based, JC-1 fluorescence, basal, 24 h, 100 nL (AID 1138).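 Further: A549 lung adenocarcinoma cells under basal conditions with no added stimulus; test concentration not given here.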 Particulars: higher = more signal.
The next test concerns Lefty1. Put plainly: Lefty1 binders on small-molecule microarrays, primary screen, biochemical, small-molecule microarray, 635/667 nm fluorescence (AID 1139). Particulars: small-molecule microarray binding, fluorescence 635/667; higher = more signal.
Test [8] deals with wheat germ agglutinin (Triticum aestivum), Alexa647-labelled. Put plainly: wheat germ agglutinin binders on compound microarrays, profiling panel, artefact control for SMM control-protein annotation, biochemical, small-molecule microarray, 635/667 nm fluorescence (AID 1140).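 Further: score merges 667 nm feature emission with signal to noise over triplicate slides.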 The following applies: WGA-A647 binding, 635 nm fluorescence, higher = more signal.
Test [9] has as its target Luciferin 4-monooxygenase (Photinus pyralis) (UniProt P08659). Put plainly: firefly luciferase enzyme inhibitors, primary screen, biochemical, luminescence, purified enzyme, 2006 set (AID 1141).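 Further: cell-free assay with purified firefly luciferase at 100 ng per well in PBS; test concentration not given here.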 Particulars: SteadyGlo luminescence, 30 min, higher = more signal, called active from +8 up or from −8 down.
The test system of test [10] is Wnt5a (protein binding on small-molecule microarray). As to the kind of experiment: Wnt5a binders on small-molecule microarray, primary screen, biophysical, 635/667 nm fluorescence (AID 1142).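 Further: fluorescence read at 667 nm with signal to noise per printed feature.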 The following applies: 635 nm fluorescence, higher = more signal.
Test [11] can be described thus: cell viability in Huh7 cells, primary screen, cytotoxicity control for HCV replication inhibitor project, CellTiter-Glo luminescence, basal, 48 h (AID 1143).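 Further: Huh7 hepatoma cells carrying a hepatitis C replication reporter with no stimulus; test concentration not given here.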 Particulars: Huh7 HCV replicon, higher = more signal, called active from +8 up or from −8 down.
Test [12] in a line: P. aeruginosa biofilm formation inhibitors, primary screen, PAO1 strain, BacTiter-Glo luminescence, LB-PBS (AID 1144). Particulars: 12 h, higher = more signal.
Test [13] in a line: CREB reporter modulators without forskolin, primary screen, cell-based, PC12, CRE-LacZ reporter, unstimulated (AID 1145). Particulars: no forskolin, luminescence, 4.5 h, higher = more signal, called active from +8 up or from −8 down.
Test [14] can be described thus: CREB reporter modulators under forskolin, primary screen, cell-based, PC12, CRE-LacZ reporter, forskolin-stimulated (AID 1146).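 Further: PC12 cells with 6xCRE LacZ reporter stimulated by forskolin 10 µM; beta-galactosidase reporter signal reflecting CREB driven transcription.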 Particulars: luminescence, 4.5 h, higher = more signal, called active from +8 up or from −8 down.
The target of test [15] is Streptavidin (Streptomyces avidinii) (UniProt P22629). Put plainly: streptavidin binders on small-molecule microarray, primary screen, artefact control for SMM compound annotation, biophysical, 635/667 nm fluorescence (AID 1147).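 Further: signal reflects streptavidin binding to arrayed compounds as a control protein.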 Particulars: streptavidin binding, higher = more signal.
Test [16] is described as follows: small-molecule binders of probe aInhba, primary screen, biochemical, small-molecule microarray, 635/667 nm fluorescence (AID 1148).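 Further: score merges 667nm spot fluorescence with signal-to-noise for antibody binding to printed compounds.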 Particulars: higher = more signal.
Test [17] deals with Torsin-1A (Homo sapiens) (UniProt O14656). As to the kind of experiment: torsin A binders from cell lysate, primary screen, small-molecule microarray, wild-type, 635/667 nm (AID 1149). The following applies: COS7 hTOR1A-WT lysate, 635 nm fluorescence, higher = more signal.
The target is the same in test [18]. As to the kind of experiment: small-molecule binders of mutant TOR1A in lysate, primary screen, cell lysate, small-molecule microarray, COS7 lysate, 635/667 nm fluorescence (AID 1150).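 Further: score pools 667 nm emission and signal to noise measuring lysate protein binding.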 The following applies: COS7 hTOR1A mutant lysate, 635 nm fluorescence, higher = more signal.
Test [19] has as its system Sonic hedgehog protein (Shh). Put plainly: small-molecule binders of Shh protein, primary screen, biochemical, small-molecule microarray, 635/667 nm fluorescence (AID 1151).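 Further: Shh protein binding to compounds spotted on small-molecule microarray slides; score combines spot fluorescence intensity with signal-to-noise across triplicate slides.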 Particulars: small-molecule microarray binding, 635 nm fluorescence; higher = more signal.

Sequence of Luciferin 4-monooxygenase (Photinus pyralis) (P08659 whole entry, looked up): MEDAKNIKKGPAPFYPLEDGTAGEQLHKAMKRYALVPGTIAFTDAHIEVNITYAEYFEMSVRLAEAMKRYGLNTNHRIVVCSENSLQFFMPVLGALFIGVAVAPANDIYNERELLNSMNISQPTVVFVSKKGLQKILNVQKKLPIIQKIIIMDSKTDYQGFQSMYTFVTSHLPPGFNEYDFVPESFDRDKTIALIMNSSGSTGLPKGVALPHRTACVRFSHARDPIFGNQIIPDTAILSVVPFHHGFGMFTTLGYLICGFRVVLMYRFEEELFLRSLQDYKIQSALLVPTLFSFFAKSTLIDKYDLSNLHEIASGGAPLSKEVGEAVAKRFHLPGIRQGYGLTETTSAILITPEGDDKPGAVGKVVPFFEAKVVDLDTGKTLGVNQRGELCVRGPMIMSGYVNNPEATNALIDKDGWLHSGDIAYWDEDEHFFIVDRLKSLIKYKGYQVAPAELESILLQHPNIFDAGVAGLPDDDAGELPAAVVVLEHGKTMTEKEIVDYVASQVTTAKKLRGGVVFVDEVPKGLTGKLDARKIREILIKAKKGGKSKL
Sequence of Follistatin (Homo sapiens) (P19883 whole entry, looked up): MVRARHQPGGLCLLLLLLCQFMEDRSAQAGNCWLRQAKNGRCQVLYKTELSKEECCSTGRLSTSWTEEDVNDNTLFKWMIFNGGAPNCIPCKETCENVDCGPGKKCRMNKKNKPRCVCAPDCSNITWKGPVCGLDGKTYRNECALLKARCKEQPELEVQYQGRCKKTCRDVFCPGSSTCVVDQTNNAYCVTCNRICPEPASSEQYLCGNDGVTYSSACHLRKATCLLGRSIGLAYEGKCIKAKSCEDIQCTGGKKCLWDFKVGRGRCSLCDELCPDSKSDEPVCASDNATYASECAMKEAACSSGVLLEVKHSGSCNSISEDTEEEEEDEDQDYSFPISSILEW
Sequence of Focal adhesion kinase 1 (Homo sapiens) (Q05397 whole entry, looked up): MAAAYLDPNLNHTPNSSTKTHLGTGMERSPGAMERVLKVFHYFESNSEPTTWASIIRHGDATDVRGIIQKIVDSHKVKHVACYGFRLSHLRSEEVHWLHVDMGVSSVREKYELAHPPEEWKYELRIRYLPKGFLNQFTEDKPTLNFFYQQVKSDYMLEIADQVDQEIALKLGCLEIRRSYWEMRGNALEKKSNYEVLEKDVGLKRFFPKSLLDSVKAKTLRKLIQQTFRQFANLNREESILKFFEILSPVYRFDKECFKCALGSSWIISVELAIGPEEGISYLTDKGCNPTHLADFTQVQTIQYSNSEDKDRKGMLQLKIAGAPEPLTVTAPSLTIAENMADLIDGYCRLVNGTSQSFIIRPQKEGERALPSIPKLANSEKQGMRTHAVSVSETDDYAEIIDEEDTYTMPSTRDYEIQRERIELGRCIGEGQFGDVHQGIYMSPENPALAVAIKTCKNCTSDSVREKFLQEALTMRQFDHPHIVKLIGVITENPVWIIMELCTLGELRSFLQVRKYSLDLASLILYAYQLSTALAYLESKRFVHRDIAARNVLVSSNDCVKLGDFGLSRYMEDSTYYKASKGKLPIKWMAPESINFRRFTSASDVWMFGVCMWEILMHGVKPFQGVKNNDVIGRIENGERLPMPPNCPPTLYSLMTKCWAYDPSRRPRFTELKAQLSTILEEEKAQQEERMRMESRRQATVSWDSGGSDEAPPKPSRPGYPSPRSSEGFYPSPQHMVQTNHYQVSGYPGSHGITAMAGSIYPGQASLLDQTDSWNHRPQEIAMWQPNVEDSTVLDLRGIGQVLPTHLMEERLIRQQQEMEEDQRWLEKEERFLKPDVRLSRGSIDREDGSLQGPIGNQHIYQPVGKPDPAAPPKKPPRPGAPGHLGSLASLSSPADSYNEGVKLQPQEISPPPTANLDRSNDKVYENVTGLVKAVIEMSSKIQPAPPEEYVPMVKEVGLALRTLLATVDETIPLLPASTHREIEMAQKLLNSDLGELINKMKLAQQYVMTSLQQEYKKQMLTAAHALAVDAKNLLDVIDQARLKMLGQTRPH
Sequence of Torsin-1A (Homo sapiens) (O14656 whole entry, looked up): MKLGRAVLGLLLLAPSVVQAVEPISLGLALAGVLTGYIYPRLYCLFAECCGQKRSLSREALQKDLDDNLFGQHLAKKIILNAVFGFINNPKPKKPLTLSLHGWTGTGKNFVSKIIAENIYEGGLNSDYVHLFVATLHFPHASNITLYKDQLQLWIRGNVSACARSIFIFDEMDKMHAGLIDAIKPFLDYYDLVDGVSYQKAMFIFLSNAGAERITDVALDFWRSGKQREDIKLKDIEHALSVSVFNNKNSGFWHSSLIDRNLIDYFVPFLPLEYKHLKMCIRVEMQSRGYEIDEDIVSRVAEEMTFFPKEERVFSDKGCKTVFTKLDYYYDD
Sequence of Fibroblast growth factor 2 (Homo sapiens) (P09038 whole entry, looked up): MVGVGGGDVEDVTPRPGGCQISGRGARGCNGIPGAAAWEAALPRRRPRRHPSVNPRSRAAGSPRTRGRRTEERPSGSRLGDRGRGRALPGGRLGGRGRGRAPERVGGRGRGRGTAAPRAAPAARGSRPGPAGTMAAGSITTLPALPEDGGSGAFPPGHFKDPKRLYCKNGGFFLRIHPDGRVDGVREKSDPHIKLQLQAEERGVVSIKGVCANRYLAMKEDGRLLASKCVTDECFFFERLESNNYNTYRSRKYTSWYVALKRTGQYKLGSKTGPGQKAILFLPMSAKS
Sequence of Streptavidin (Streptomyces avidinii) (P22629 whole entry, looked up): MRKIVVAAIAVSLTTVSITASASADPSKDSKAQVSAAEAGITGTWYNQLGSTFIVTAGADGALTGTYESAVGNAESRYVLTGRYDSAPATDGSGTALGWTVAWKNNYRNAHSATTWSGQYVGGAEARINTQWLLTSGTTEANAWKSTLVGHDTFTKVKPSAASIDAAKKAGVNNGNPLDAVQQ

Take `COCCOC(=O)N1C(=O)[C@@]2(c3ccccc31)[C@H](c1ccc(OCCO)cc1)N1[C@H](c3ccccc3)[C@H](c3ccccc3)OC(=O)[C@H]1[C@@H]2C(=O)NC[C@H](O)c1ccccc1`: the composite z-score in test [1] was found to be 1.95; in test [2], 1.23; in test [3], 0.327; in [4] it was 0.937; in [5] it was 1.32; in [6], 1.03. For the same compound, the composite z-score was 0.714 with Lefty1; 1.05 in [8]; 0.385 in [10]; 0.258 in [15]; 0.268 in test [16]; 1.19 in the test with Torsin-1A (Homo sapiens) [17]. Further, the composite z-score was determined as 0.662 with Torsin-1A (Homo sapiens) [18] and 2.04 in test [19]. The z-score in test [7] is 0.414; in test [9], -0.652 (inactive); in [11], -1.49 (inactive); in test [12] it was 0.109 (inactive); in [13] it was 0.891 (inactive); in test [14], 10.1 (active).
Regarding `COCCCNC(=O)[C@@]1(Cc2ccccc2CN=[N+]=[N-])N=C(c2ccc(OCCCO)cc2)O[C@H]1c1ccccc1N=[N+]=[N-]`, the composite z-score in test [1] was found to be 2.29; in [2] it was 1.19; in [3], 0.543; in test [4], 0.931; in [5], 1.35; in test [6] it was 1.18. Moreover, the composite z-score came out at 0.0538 in the test on Lefty1; 1.2 in test [8]; 1.08 in test [10]; 1.37 in [15]; 0.786 in test [16]; 0.0556 in the test with Torsin-1A (Homo sapiens) [17]. The composite z-score in the test with Torsin-1A (Homo sapiens) [18] is 0.516; in test [19], 0.341. The z-score in test [7] was 3.53; in test [9], -4.87 (inactive); in [11], -4.47 (inactive); in [12], -0.867 (inactive); in test [13], -0.207 (inactive); in [14], -0.834 (inactive).
For `COCCCNC(=O)[C@]1(Cc2ccccc2)N=C(c2ccc(OCCCO)cc2)O[C@@H]1c1ccccc1N=[N+]=[N-]`, the composite z-score in test [1] was 0.36; in [2], 1.22; in test [3], -0.0142; in test [4], 0.977; in test [5] it was 1.25; in test [6], 0.401. Besides, the composite z-score in the test with Lefty1 is 0.276; in test [8], 0.544; in test [10], 1.1; in test [15] it was 0.607; in test [16], -0.0136; in the test with Torsin-1A (Homo sapiens) [17], 1.04. Also, the composite z-score with Torsin-1A (Homo sapiens) [18] was 1.04; in [19], -0.46. Besides, the z-score is -0.141 in test [7]; -4.67 (inactive) in [9]; -5.91 (inactive) in test [11]; -1.57 (inactive) in test [12]; 0.101 (inactive) in test [13]; -0.844 (inactive) in [14].
For `Cc1ccc(F)cc1S(=O)(=O)N[C@@H]1CCN(C(=O)c2ccc(OC(C)C)cc2)C1`, the composite z-score was determined as 1.42 in test [1]; 1.16 in [2]; 0.485 in test [3]; 0.371 in [4]; 0.485 in test [5]; 1.24 in [6]. In addition, the composite z-score came out at 0.913 in the test on Lefty1; 0.557 in [8]; 0.336 in test [10]; 0.224 in [15]; 0.143 in test [16]; 0.0677 with Torsin-1A (Homo sapiens) [17]. Besides, the composite z-score in the test with Torsin-1A (Homo sapiens) [18] stood at 0.196; in test [19], 0.975. Further, the z-score in test [7] is 0.946; in test [9], -0.457 (inactive); in test [11], -0.798 (inactive); in [12], 0.595 (inactive); in test [13], 2.66 (inactive); in test [14] it was -0.906 (inactive).
`CN(C)C(=O)[C@]1(Cc2ccccc2N=[N+]=[N-])N=C(c2ccc(OCCCO)cc2)O[C@@H]1c1ccccc1CN=[N+]=[N-]`: the composite z-score in test [1] is 1.28; in test [2], 1.25; in test [3], 0.651; in [4], 1.06; in [5], 1.23; in test [6], 1.06. Besides, the composite z-score in the test with Lefty1 worked out at 0.624; in [8], 0.763; in test [10], 0.556; in [15] it was 1.27; in test [16], 0.282; with Torsin-1A (Homo sapiens) [17], 0.683. The composite z-score worked out at 0.84 with Torsin-1A (Homo sapiens) [18] and 0.307 in test [19]. Further, the z-score was 0.417 in test [7]; -0.307 (inactive) in [9]; -4.87 (inactive) in test [11]; -1.57 (inactive) in [12]; 1.57 (inactive) in test [13]; 0.367 (inactive) in [14].
